Screening results deposited in PubChem BioAssay by National Center for Advancing Translational Sciences (NCATS).
G9a block – qHTS Assay for Inhibitors of Histone Lysine Methyltransferase G9a; G9a H3K9 monomethylation, AlphaScreen, 2 h; Histone-lysine N-methyltransferase EHMT2 (Homo sapiens), Q96KQ7; AID 504332, 2011; Potency, µM (titrated, usually from 102 µM), without a hit: at the highest dose activity, negative = inhibition, hits mostly inhibitors; 350,000 tested, 8.8% active; further: on the % scale 0 is the no-effect control and ±100 the full control effect; nearly all actives have a fitted effect of over 75% in size
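Compounds were preincubated with 20 nM G9a for 15 min, after which biotinylated H3K9 peptide (500 nM) and SAM (20 uM) started a 2 h room-temperature reaction. Monomethylated product was quantified by antibody-based AlphaScreen chemiluminescence.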
VDR inh – Inhibitors of the vitamin D receptor (VDR): qHTS; Vitamin D3 receptor (Homo sapiens), P11473; VDR-SRC2-3 peptide fluorescence polarization, 2 h; Potency, µM, for inactives: max response, negative = inhibition, actives largely listed as inhibitors; 400,000 tested, 0.93% active; further: on the % scale 0 is the no-effect control and ±100 the full control effect
Target sequence (P11473 whole entry, looked up): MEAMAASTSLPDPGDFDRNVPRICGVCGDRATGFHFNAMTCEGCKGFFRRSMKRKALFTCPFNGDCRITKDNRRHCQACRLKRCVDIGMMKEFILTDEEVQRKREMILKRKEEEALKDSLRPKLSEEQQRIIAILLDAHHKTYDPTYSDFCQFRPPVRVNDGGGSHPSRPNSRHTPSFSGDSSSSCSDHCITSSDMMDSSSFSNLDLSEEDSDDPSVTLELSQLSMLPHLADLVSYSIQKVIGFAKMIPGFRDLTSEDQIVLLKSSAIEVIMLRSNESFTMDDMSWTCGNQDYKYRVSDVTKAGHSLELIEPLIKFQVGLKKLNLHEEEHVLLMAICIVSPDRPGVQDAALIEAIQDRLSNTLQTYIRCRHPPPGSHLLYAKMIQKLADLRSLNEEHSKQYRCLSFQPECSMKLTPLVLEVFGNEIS
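VDR–SRC2-3 interaction, FP format. Cmpds 23 nl via pintool, brief spin, 2 h ambient incubation.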
12-LOX inh – Primary qHTS assay for inhibitors of human arachidonate 12S-lipoxygenase (ALOX12): Round 2. AID 1671190, 2021. purified 12hLO, xylenol orange hydroperoxide absorbance. Potency, µM (top dose mostly 108 µM), inactives show at the top dose activity change, negative = inhibition, hits mostly inhibitors. 580,000 tested, 1.1% active. Polyunsaturated fatty acid lipoxygenase ALOX12 (Homo sapiens), P18054; further: on the % scale 0 is the no-effect control and ±100 the full control effect
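Hydroperoxide product was detected by ferrous iron/xylenol orange as the 573 to 405 nm absorbance ratio. Arachidonic acid at 40 uM (final) was turned over for 30 min at room temperature by 150 nM human 12hLO, pH 7.0 Hepes buffer, after 15 min compound preincubation.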
Sfp inh – qHTS Assay for Inhibitors of Bacillus subtilis Sfp phosphopantetheinyl transferase (PPTase); 4'-phosphopantetheinyl transferase ffp (Bacillus subtilis), Q9F4F7; Potency, µM, for the others: largest response in the series, negative = inhibition, most hits filed as inhibitors; Biochemical Sfp PPTase activity, qHTS; 310,000 tested, 3.5% active;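 further: the enzyme is Sfp with the accession as filed and its product quenches rhodamine fluorescence; 0% = enzyme reaction without inhibitor and -100% = no enzyme wells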
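Reaction rates are the 30-min fluorescence difference (ex 525, em 598 nm) in wells containing 15 nM Sfp, 5 uM rhodamine-CoA and 12.5 uM BHQ-2-YbbR at pH 7.6 with 10 mM MgCl2.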
GRP78 ERSR act – qHTS for Inducers of the Endoplasmic Reticulum Stress Response (ERSR) in Human Glioma: qHTS | AID 602332, 2012 | U87-MG GRP78 promoter luciferase reporter, 16 h | Potency, µM, without a hit: top-dose activation, usual class: activators | 420,000 tested, 0.02% active; further: series mostly up to about 76 µM; % of control where 0% means no effect; nearly all actives have a fitted effect of over 35% in size
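Stably transfected U87-MG glioma cells carrying a GRP78-based luciferase sensor; 16 h compound incubation. Luminescence end-point read 10 min after Bright-Glo addition at room temperature.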
An asterisk follows results filed as active; ? = inconclusive; . = not tested or not shown; [ ] = another dose, or the depositor's remark. This excerpt belongs to a sample that is enriched for hits. The call rests on the fitted dose curve; in most records, active means well fitted curve in the direction sought with a large enough effect; inconclusive means small, poorly fitted or top-dose-only effect, or another doubt; inactive means no such curve, though single readings can be large; an effect the other way counts as inactive or inconclusive. Potency means the concentration at half of the fitted maximal effect.

SMILES	G9a block	VDR inh	12-LOX inh	Sfp inh	GRP78 ERSR act
CCOC(=O)c1c(NC(=O)c2cccnc2Cl)sc(C(=O)N(C)C)c1C	25µM*	0%	-23%	20%	-3%
COc1ccc(OC)c(-c2csc(NC(=O)Cc3ccc(F)cc3)n2)c1	-16%	2%	-12%	21%	-2%
O=C(OCc1noc(-c2ccco2)n1)c1cncc(Br)c1	.	.	7%	.	.
O=C(c1ccccc1)N1CCC(Oc2cccc(F)c2)C1 (centres undefined)	.	.	-1%	.	.
N#C/C(=C\c1ccc(-c2cccc(C(F)(F)F)c2)o1)c1ccccc1	.	.	-5%	.	.
COc1cccc(-c2cncnc2NCc2ccc(OC)cc2OC)c1	.	-1%	13µM*	-11%	-5%
O=C(Cn1cnc2ccc(Br)cc2c1=O)N1CCCC1c1ccc2c(c1)OCCO2 (centres undefined)	.	.	-2%	.	.
Cc1cc2c(Nc3ccc(C(=O)O)cc3)ncnc2s1	.	20%	-24%	4%	-4%
Cc1ccc(-c2cc(C(=O)Nc3cccc(C)n3)c3ccccc3n2)cc1	.	.	-58%	.	.
CN1C(=S)N(c2ccccc2)C(=O)/C1=C/c1ccco1	10µM*	-3%	?	-44%	-2%
O=C(Nc1cc(C(F)(F)F)ccc1N1CCCC1)c1ccc2c(c1)OCO2	45µM*	23%	58%	19%	-6%
CC(OC(=O)c1ccc2c(c1)C(=O)N(Cc1ccncc1)C2=O)C(=O)Nc1cccc(Cl)c1Cl (centres undefined)	89µM*	0%	5%	-6%	-4%
CC(OC(=O)c1cc(=O)c2cc(Cl)ccc2o1)C(=O)NC1CC1 (centres undefined)	.	.	-19%	.	.
COC(=O)C1=C(C)NC(=O)/C1=C\c1cc(C)n(-c2c(C)cccc2C)c1C	10µM*	3%	?	-26%	-6%
O=S(=O)(Nc1ccc(S(=O)(=O)Nc2ccccc2)cc1)c1ccccc1	-28%	-7%	-10%	-5%	-3%
O=C(CN1C(=O)NC(c2ccc(Cl)cc2)C2=C1COC2=O)Nc1ccc(F)c(Cl)c1 (centres undefined)	.	.	7.9µM*	.	.
CC(C)(C)c1ccc(C2(C)NC(=O)N(Cc3coc(-c4cccs4)n3)C2=O)cc1 (centres undefined)	.	.	-27%	.	.
Cn1c(=O)c2c(nc(Cl)n2CC(=O)N(Cc2ccccc2F)C2CC2)n(C)c1=O	.	.	-3%	.	.
CCn1c(NCc2cccc(OC)c2OC)nc2ccccc21	-2%[59 µM]	-11%	0%	18%	1%
O=C1CCSc2c1cccc2C(=O)NCC1CCN(Cc2ccc(F)cc2)CC1	.	.	11%	.	.
C=CCOc1c(Cl)cc(CNc2ccc(N(C)C)cc2)cc1OC	1.8µM*	2.2µM*	?	3.5µM*	-6%
CN(CC(=O)Nc1ccc(N2CCOCC2)cc1)Cc1c(O)ccc2ccccc12	0.5µM*	28µM*	?	?	-2%
O=C(/C=C\c1ccccc1)Nc1ccc(NC(=O)c2ccco2)cc1	-7%	20µM*	-14%	12%	1%
O=C(CN1C(=O)NC(c2ccc(Cl)cc2)C2=C1COC2=O)Nc1ccc(C(F)(F)F)cc1 (centres undefined)	.	.	8.9µM*	.	.
CCOC(=O)CN1NC2(CCCC(C)C2)NC1=S (centres undefined)	10µM*	6%	-3%	25µM*	-4%
SMILES	G9a block	VDR inh	12-LOX inh	Sfp inh	GRP78 ERSR act
COc1ccc(N2CCN(CCCNC(=O)c3ccc4nc(CCc5ccccc5)oc4c3)CC2)cc1	?	-4%	-29%	.	0%
CCCCNC(=S)Nc1ccccc1Cl	.	.	-16%	.	.
Cc1ccc(-c2onc3ccc(Cl)cc23)cc1	21%[59 µM]	1%	-14%	3%	0%
O=S(=O)(c1ccc2nc(N3CCN(c4ccccc4F)CC3)ccc2c1)N1CCCCC1	18µM*	1%	?	-5%	-3%
Cc1cccc(N/N=C/c2ccc(O)c(O)c2O)c1	1.1µM*	?	420%	3.5µM*	1%
O=c1cc(CSc2nnnn2-c2ccccc2)[nH]c2[nH]n(-c3ccccc3)c(=O)c12	?	-10%	0%	-3%	-4%
CC(NC(=O)/C(=C\c1ccco1)NC(=O)c1ccco1)C(=O)O (centres undefined)	35µM*	-16%	-5%	-13%	-5%
Cc1ccccc1NC(=O)c1c(C)[nH]c(=S)c(C#N)c1-c1ccc(Cl)cc1	?	-1%	31%	-10%	-8%
